The text below walks through data of ChEMBL document CHEMBL1201862, “PubChem BioAssay data set” (2004).

The whole screen tested about 400,000 compounds, of which about 2,100 (0.53%) were called active. Not shown: some 14% with an inconclusive outcome. How the calls were made is not given here. The entries come from a sample that favours actives as a whole.

For the assay, the target named is Ataxin-2 (Homo sapiens) (UniProt Q99700). The assay can be described thus: qHTS for Inhibitors of ATXN expression. Format: functional. (qHTS replaces the single test concentration by a dilution series.)
Ataxin-2 (Homo sapiens), sequence (Q99700 whole entry): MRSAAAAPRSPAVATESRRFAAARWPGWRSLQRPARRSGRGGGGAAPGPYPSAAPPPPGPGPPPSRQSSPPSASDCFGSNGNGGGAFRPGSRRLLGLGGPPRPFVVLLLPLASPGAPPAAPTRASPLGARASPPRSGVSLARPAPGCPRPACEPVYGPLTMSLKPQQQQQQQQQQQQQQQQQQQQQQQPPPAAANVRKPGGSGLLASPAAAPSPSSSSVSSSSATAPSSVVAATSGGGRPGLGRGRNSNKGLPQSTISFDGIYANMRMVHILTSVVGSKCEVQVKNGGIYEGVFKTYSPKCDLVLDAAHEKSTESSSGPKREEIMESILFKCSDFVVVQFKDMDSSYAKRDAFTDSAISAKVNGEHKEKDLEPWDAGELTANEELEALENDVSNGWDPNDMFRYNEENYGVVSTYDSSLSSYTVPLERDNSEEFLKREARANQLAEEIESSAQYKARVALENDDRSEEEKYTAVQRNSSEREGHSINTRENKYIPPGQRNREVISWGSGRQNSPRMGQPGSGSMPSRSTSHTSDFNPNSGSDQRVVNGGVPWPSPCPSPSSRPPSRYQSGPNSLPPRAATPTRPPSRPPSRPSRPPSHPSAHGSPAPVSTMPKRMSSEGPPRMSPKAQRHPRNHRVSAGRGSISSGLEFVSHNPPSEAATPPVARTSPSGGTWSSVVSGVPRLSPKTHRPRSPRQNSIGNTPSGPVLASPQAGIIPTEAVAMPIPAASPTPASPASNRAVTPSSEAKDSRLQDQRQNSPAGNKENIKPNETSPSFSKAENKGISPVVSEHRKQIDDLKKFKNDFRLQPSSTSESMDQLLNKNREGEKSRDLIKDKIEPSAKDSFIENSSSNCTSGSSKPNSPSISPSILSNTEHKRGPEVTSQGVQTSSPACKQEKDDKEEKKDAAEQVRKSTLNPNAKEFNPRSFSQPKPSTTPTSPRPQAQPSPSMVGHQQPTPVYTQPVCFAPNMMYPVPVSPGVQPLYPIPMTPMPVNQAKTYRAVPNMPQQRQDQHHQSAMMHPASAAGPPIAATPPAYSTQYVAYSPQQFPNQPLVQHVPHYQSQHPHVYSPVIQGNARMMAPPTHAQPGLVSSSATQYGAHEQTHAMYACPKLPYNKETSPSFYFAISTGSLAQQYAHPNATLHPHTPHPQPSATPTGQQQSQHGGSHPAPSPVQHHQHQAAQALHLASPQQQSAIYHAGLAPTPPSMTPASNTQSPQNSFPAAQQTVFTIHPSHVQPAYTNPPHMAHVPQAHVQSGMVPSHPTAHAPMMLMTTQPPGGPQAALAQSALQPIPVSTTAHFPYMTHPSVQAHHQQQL
As to `CCCCC[C@H](O)/C=C/C1C(=O)C=C[C@H]1C/C=C\CCCC(=O)OC` (stereo partly specified), the Potency is 35.5 µM (active).
Take `Cc1cc(N(C)Cc2ccccc2)nc2cc(O)ccc12`: the Potency result was “inactive”.
Take `CCCc1[nH]c2ccc(C#N)cc2c1CCC`: the Potency was 35.5 µM (active).
Consider `CCOc1ccccc1-c1nc(-c2ccc(C)nc2OC)no1`, for which the Potency entry is “inactive”.
For the compound `ClC1(Cl)CC1CSc1nc2ccccc2[nH]1` (stereo unspecified), the Potency result is “inactive”.
As for `COc1ccc(C2C=C(c3ccccc3)Nc3nc(NS(=O)(=O)c4ccc(C)cc4)nn32)cc1` (stereo unspecified), the Potency entry was “inactive”.
The value for `Cc1ccc(CCNC(=O)C[S+]([O-])Cc2nc(-c3cccs3)oc2C)cc1` (stereo unspecified) was “inactive”; that for `O=C(N/N=C/C(Br)=C/c1ccccc1)c1ccncc1` was 31.6 µM (active); that for `CSc1nsc(SCC(=O)NCc2ccc(C)cc2)n1` was “inactive”.
Turning to `COC/C=C/C1=CC2=CC(=O)C(C)(OC(=O)c3cnc4ccccc4n3)C(=O)C2=CN1Cc1ccccc1` (stereo unspecified), the Potency is 12.6 µM (active).
On to `Nc1c(C(=O)Nc2ccccc2)sc2nc(N3CCOCC3)c3c(c12)CCCC3`, for which the Potency result was “inactive”.
Regarding `COc1cc2nc(CN3CCN(S(=O)(=O)c4ccc(C)c(C)c4)CC3)nc(O)c2cc1OC`, the Potency result was “inactive”.
The result for `COc1ccc(Cl)cc1CNCCCSc1ncccn1` reads “inactive”.
In the case of `CC(=O)NCCNC(=O)c1ccc(Sc2ccccc2)c([N+](=O)[O-])c1`, the Potency result was “inactive”.
For `O=C1CCCc2nc3c(cc21)C(O)Oc1c-3ccc2ccccc12` (stereo unspecified), the Potency result is “inactive”.
Regarding `CCCCN1C(C(=O)Nc2ncccn2)=C(O)c2ccccc2S1(=O)=O`, the Potency entry was “inactive”.
As to `COCCCNC(=O)c1c(N)n(-c2ccccc2)c2nc3ccccc3nc12`, the Potency entry was “inactive”.
In the case of `CC(C)C[C@H](NC(=O)c1[nH]cnc1C(=O)N[C@@H](C)c1ccccc1)C(=O)OCc1ccccc1`, the Potency is 35.5 µM (active).
With `CCOC(=O)C1(Cc2cccc(F)c2)CCN(Cc2cn(CC)nc2C)CC1`, the Potency entry is “inactive”.
Regarding `CCCC(=O)Nc1ccc(C(=O)COC(=O)C2CC2C)cc1` (stereo unspecified), the Potency entry is “inactive”.
The value for `NC(Cc1ccc(C(F)(F)F)cc1)c1csc(NC(=O)Nc2ccccc2)n1` (stereo unspecified) was 35.5 µM (active); that for `COc1ccc(C(=O)/C=C/c2cn(CC(O)CN3CCN(C)CC3)c3ccccc23)cc1OC` (stereo unspecified) was “inactive”; that for `COc1ccc(Cc2nnc(S)n2NC(=O)Nc2ccc(C)cc2)cc1` was “inactive”.
As to `COc1ccc(CCNS(=O)(=O)c2ccc3c(c2)CCCC3)cc1OC`, the Potency result is “inactive”.
The value for `COc1ccc(-c2cc(NC=O)c3ncc(-c4cnn(C)c4)n3c2)cc1` was “inactive”.
Take `CC(=O)Nc1ccc(NC(=O)/C=C/c2ccc3c(c2)OCO3)cc1`: the Potency result is “inactive”.
Turning to `Cc1ccccc1C1(CC(=O)N2CCCC2c2nccs2)CC(=O)N(C2CCCC2)C1=O` (stereo unspecified), the Potency result is “inactive”.
The value for `COc1ccc(-c2ccc3c(N)c(C(=O)Nc4cc(F)ccc4C)sc3n2)cc1` was “inactive”; that for `CCc1nc2ccc(C(=O)Nc3ccc(OC)c(OC)c3)cn2c1N(C)CCC(C)C` was 31.6 µM (active); that for `Cc1cccc(NC(=O)c2ccc(N(Cc3ccccc3)S(C)(=O)=O)cc2)c1` was 25.1 µM (active).
The value for `Oc1ccccc1N=Nc1nc(-c2ccccc2)c(-c2ccccc2)[nH]1` was 20 µM (active).
Take `Cc1ccc(C)c(NC(=O)c2cc3ccccc3o2)c1`: the Potency result was “inactive”.
Take `CC(C)NC(=O)Cn1cc(C(=O)C2CC2)c2ccccc21`: the Potency result was “inactive”.
As for `O=C1C=CC(c2c[nH]c3ccccc23)CC1` (stereo unspecified), the Potency was 35.5 µM (active).
Consider `COC(=O)c1c(C)[nH]c(C(=O)NCCc2ccc(S(N)(=O)=O)cc2)c1C`, for which the Potency result was “inactive”.
On to `CCOC(=O)c1c(CSc2ccccc2)n(C)c2cc(Br)c(OCC(O)CNC(CO)(CO)CO)cc12` (stereo unspecified), for which the Potency was 25.1 µM (active).
Take `CC(C)c1ccccc1OCCCN1CCCC1`: the Potency result was “inactive”.
With `Cc1c(NC(=O)C(C)OC(=O)c2cccc(S(=O)(=O)N3CCOCC3)c2)c(=O)n(-c2ccccc2)n1C` (stereo unspecified), the Potency entry is “inactive”.
As for `C=CCOc1c(Br)cc(C2C3=C(CCCC3=O)N(C)C3=C2C(=O)CCC3)cc1OCC`, the Potency result was “inactive”.
In the case of `CN(Cc1ccccc1)c1ccc(C(CC(N)=O)NC(=O)Cc2ccc(Br)cc2)cc1[N+](=O)[O-]` (stereo unspecified), the Potency was 35.5 µM (active).
As to `CC(=O)Nc1cccc(C(=O)/C=C/c2ccc(Br)cc2)c1`, the Potency is 20 µM (active).
Turning to `COc1ccc(C)cc1NC(=O)C1CCCN1S(=O)(=O)c1ccccc1F` (stereo unspecified), the Potency result is “inactive”.
In the case of `N#Cc1c(C(F)(F)F)cc(-c2cccs2)nc1N1CCCCC1`, the Potency result was “inactive”.
Regarding `O=C(NNc1ccccn1)C(c1ccccc1)c1ccccc1`, the Potency result is “inactive”.
With `N#Cc1c(C(F)(F)F)cc(O)n2c1nc1ccccc12`, the Potency entry is “inactive”.
Take `COCCNC(=O)c1c(N)n(-c2ccccc2)c2nc3ccccc3nc12`: the Potency result is “inactive”.
On to `Cc1nn(Cc2ccccc2)c(C)c1/C=N/NC(=O)CNc1cccc(C(F)(F)F)c1`, for which the Potency result is “inactive”.
On to `CCOC(=O)c1c(-c2ccc(Cl)cc2)csc1NC(=O)CNCc1ccco1`, for which the Potency entry is “inactive”.
As to `OC[C@@H]1[C@@H](c2ccc(F)cc2)C(c2cccc(Cl)c2)=NN1c1ccccc1`, the Potency result is “inactive”.
The value for `OC[C@@H]1[C@@H](c2ccccc2)C(c2ccccc2)=NN1c1ccccc1` was “inactive”; that for `CN(C)c1ccc(/C=C2\Oc3ccc(C#Cc4cccc(N)c4)cc3C2=O)cc1` was “inactive”.
As to `CCc1nc2ccc(C(=O)Nc3nnc(C)s3)cc2nc1CC`, the Potency entry was “inactive”.
Consider `CN(C)C(=O)CCc1ccc2c3c([nH]c2c1)[C@]1(C)[C@@H](C(=O)N2CCCCC2)C[C@H](CC(=O)NCC24C[C@H]5C[C@@H](C2)C[C@@H](C4)C5)C(=O)N1CC3`, for which the Potency was 39.8 µM (active).
`Cc1ccc(C(=O)Nc2ccc3c(c2)OCO3)cc1NC(=O)c1ccco1`: the Potency result was “inactive”.
For the compound `CCCCOc1ccc(C(=O)C(CN2CCOCC2)c2ccccc2)cc1` (stereo unspecified), the Potency is 39.8 µM (active).
Regarding `CCn1cnc2sc(C(=O)Oc3ccc(Br)cc3)c(C)c2c1=O`, the Potency entry is “inactive”.
As for `CC(C)C(C)(C#N)NC(=O)CSc1nnc(C(F)(F)F)n1C` (stereo unspecified), the Potency entry is “inactive”.
For `COc1ccc(NC(=O)N(C)[C@H]2C[C@H]3c4[nH]c5ccc(-c6ccc(OC)cc6)cc5c4CCN3C[C@H]2[C@H](C)O)cc1`, the Potency was 25.1 µM (active).
Turning to `Nc1c(C(=O)Nc2ccccc2)sc2nc(-c3ccco3)ccc12`, the Potency result is “inactive”.
In the case of `CCCC(=O)NC(N=C(S)Nc1ccc(N=Nc2ccccc2)cc1)C(Cl)(Cl)Cl` (stereo unspecified), the Potency was 22.4 µM (active).
For the compound `CSc1nsc(SCC(=O)Nc2ccccc2C(N)=O)n1`, the Potency entry was “inactive”.
On to `C/C(=N/NC(=O)c1ccncc1)c1cc2ccc(O)cc2oc1=O`, for which the Potency result is “inactive”.
In the case of `CCC(=O)Nc1cccc(C2=NN(c3ccccc3)C(c3ccc(OC)cc3)C2)c1` (stereo unspecified), the Potency entry was “inactive”.
For the compound `O=S(=O)(O)c1ccc(SCc2ccccc2)nc1`, the Potency entry is “inactive”.
As for `CC1=CC(C)(C)N2C(=O)/C(=N/c3ccc(O)cc3)c3cccc1c32`, the Potency is 31.6 µM (active).
Consider `O=S(=O)(NCc1csc(-c2cccs2)n1)c1cccc(C(F)(F)F)c1`, for which the Potency entry is “inactive”.
With `CCN(CC)CCCN(Cc1cc2cc3c(cc2nc1O)OCO3)C(S)=Nc1ccc(OC)cc1`, the Potency entry is “inactive”.
In the case of `COc1cc([C@@H]2c3cc4c(cc3[C@@H](O)[C@H]3COC(=O)[C@H]23)OCO4)cc(OC)c1O[Si](C)(C)C(C)(C)C`, the Potency was 39.8 µM (active).
Take `O=C(Cn1ncc(Cl)c(Cl)c1=O)N1CCN(Cc2ccccc2)CC1`: the Potency is 39.8 µM (active).
As to `CCCCn1c(=O)[nH]c2nc3cc(NC(C)=O)ccc3nc2c1=O`, the Potency result was “inactive”.
In the case of `Cn1c(Cl)cnc1C1CC(=O)c2cc(Cl)ccc2O1` (stereo unspecified), the Potency was 39.8 µM (active).
In the case of `CC(C)CCn1c(=O)c2ccccc2n2c(S)nnc12`, the Potency result is “inactive”.
As for `COc1ccc(Nc2nc(Nc3ccc(OC)cc3OC)nc(N3CCN(C)CC3)n2)c(OC)c1`, the Potency result was “inactive”.
For `Cc1cnc(NC(=O)c2cc(-c3ccccc3)nn2-c2ccccc2)s1`, the Potency entry was “inactive”.
In the case of `COC(=O)C(=O)C/C(=N/Nc1ncnc2ccccc12)c1ccc(Cl)cc1`, the Potency result was “inactive”.
With `O=C1OCCN1C(=O)[C@H]1[C@H](c2ccc(Cl)cc2)C(c2ccc(F)cc2)=NN1c1ccccc1`, the Potency entry was “inactive”.
Regarding `COc1ccc(C2=CC(c3ccccc3Cl)n3nc(-c4ccc(Cl)cc4)nc3N2)cc1` (stereo unspecified), the Potency entry was “inactive”.
As to `CCc1c(O)nc2c(c(C)nn2-c2ccccc2)c1C`, the Potency entry is “inactive”.
Take `Cc1cc(C)c2c(N)c(C(=O)C(C)(C)C)sc2n1`: the Potency entry is “inactive”.
The result for `CCc1ccc(C2=CC(c3cccc(Br)c3)n3nnnc3N2)cc1` (stereo unspecified) reads “inactive”; that for `CC1=CC(=Cc2sc3ccccc3[n+]2C)C=C(C)N1CC1CCCO1` (stereo unspecified), “inactive”.
Regarding `CCC(=O)OCCNc1cc(Sc2nccn2C)c2nonc2c1[N+](=O)[O-]`, the Potency is 35.5 µM (active).
With `O=[N+]([O-])c1c(Nc2ccc(O)cc2)cc(Cl)c2nonc12`, the Potency is 2.24 µM (active).
With `C=CCNC(=O)/C(C#N)=C/c1c(N2CCN(c3cccc(Cl)c3)CC2)nc2c(C)cccn2c1=O`, the Potency result is “inactive”.
With `Cc1occc1C(=O)N1CCC2(CCCN(Cc3ccc(F)c(F)c3)C2)C1` (stereo unspecified), the Potency result is “inactive”.
With `COc1cccc(Nc2nc(C(N)C3CCCCC3)cs2)n1` (stereo unspecified), the Potency is 39.8 µM (active).
The value for `O=c1c2ccccc2[nH]c2ccc(F)cc12` was “inactive”.
Take `CCc1ccc(C2c3c(-c4cc(C)ccc4O)n[nH]c3C(=O)N2Cc2cccnc2)cc1` (stereo unspecified): the Potency was 39.8 µM (active).
The result for `Cc1ccc(/C=C2\Oc3c(ccc(O)c3CN3CCN(CCO)CC3)C2=O)cc1` reads “inactive”.
The value for `CC(C)(C)NC(=O)Cn1c(SCC(=O)NC2CC2)nc2ccccc21` was “inactive”; that for `Cc1nc(SCC(=O)Nc2nc3ccccc3s2)c(C#N)c(C)c1C` was “inactive”.
As to `CN(Cc1ccc(Cl)cc1)C(=O)CCl`, the Potency was 35.5 µM (active).
`N#C/C(=C(/O)COC(=O)COc1ccc(Cl)cc1)c1nc2ccccc2[nH]1`: the Potency is 39.8 µM (active).
For the compound `Cc1ccccc1N1C(=O)C(Cc2ccc(F)cc2)S/C1=C(\C#N)C(N)=O` (stereo unspecified), the Potency result was “inactive”.
As to `O=c1c(O)c(-c2cccs2)oc2ccc(Cl)cc12`, the Potency result was “inactive”.
The result for `CCOc1cc(C(c2c(C)[nH]n(-c3ccccc3)c2=O)c2c(C)[nH]n(-c3ccccc3)c2=O)ccc1O` reads 28.2 µM (active); that for `O=C(O)c1cc2ccc(O)cc2oc1=O`, “inactive”.
Take `COC(=O)c1sc2ccccc2c1NC(=O)c1ccc(S(=O)(=O)N2CCCC(C)C2)cc1` (stereo unspecified): the Potency result is “inactive”.
The result for `Cc1c(O)ccc2c(-c3ccccc3)cc(=O)oc12` reads “inactive”.
Take `Cc1ccc(C2=CC(c3ccc(N(C)C)cc3)n3nnnc3N2)cc1` (stereo unspecified): the Potency entry was “inactive”.
As for `Cc1cccc(NC(=O)CSc2nc3ccccc3c3nc(CCn4cncc4C)nn23)c1`, the Potency was 31.6 µM (active).
